According to the supplement of paper PMC6992640:
± gives the standard deviation of the averaged measurements.

Legend:
Assay in all cases: cell viability (% of vehicle); higher = less cytotoxic
[1] = system: HCI01 (cells of a triple-negative basal-like breast cancer xenograft); settings: 1 µM; 72 h
[2] = system: UCD52 (cells of a triple-negative basal-like breast cancer xenograft); settings: 1 µM; 72 h
[3] = system: WHIM2 (cells of a triple-negative basal-like breast cancer xenograft); settings: 1 µM; 72 h
[4] = system: WHIM30 (cells of a triple-negative basal-like breast cancer xenograft); settings: 1 µM; 72 h
[5] = system: HCI01; settings: 10 µM; 72 h
[6] = system: HCI03 (cells of an ER-positive luminal breast cancer xenograft); settings: 10 µM; 72 h
[7] = system: HCI09 (cells of a triple-negative luminal androgen receptor type breast cancer xenograft); settings: 10 µM; 72 h
[8] = system: HCI11 (cells of an ER-positive luminal breast cancer xenograft); settings: 10 µM; 72 h
[9] = system: HCI13 (cells of an ER-positive luminal breast cancer xenograft); settings: 10 µM; 72 h
[10] = system: HCI16 (cells of a triple-negative basal-like breast cancer xenograft); settings: 10 µM; 72 h
[11] = system: UCD52; settings: 10 µM; 72 h
[12] = system: WHIM2; settings: 10 µM; 72 h
[13] = system: WHIM30; settings: 10 µM; 72 h

SMILES | cell viability [1] | cell viability [2] | cell viability [3] | cell viability [4] | cell viability [5] | cell viability [6] | cell viability [7] | cell viability [8] | cell viability [9] | cell viability [10] | cell viability [11] | cell viability [12] | cell viability [13]
COC(=O)NC(C(=O)NC(Cc1ccccc1)C(O)CN(Cc1ccc(-c2ccccn2)cc1)NC(=O)C(NC(=O)OC)C(C)(C)C)C(C)(C)C (configuration not stated) [Atazanavir] | 92.8 | 80.2 | 91.7 | 84.6 | 88.35 ± 0.71 | 80 | 57.5 ± 2 | 74.5 | 81.7 ± 5.1 | 151 | 51.6 ± 3.1 | 73.7 ± 1.3 | 82.1 ± 5.5
O=C(c1ccc(F)c(F)c1Nc1ccc(I)cc1F)N1CC(O)(C2CCCCN2)C1 (configuration not stated) [Cobimetinib] | 74.9 | 52.9 | 58.8 | 59.8 | 76.8 ± 21 | 80.6 | 64.7 ± 24 | 82.8 | 74.8 ± 0.28 | 63.2 | 42.65 ± 0.23 | 48.9 ± 3.3 | 78.2 ± 2.8
CC(NCCCc1cccc(C(F)(F)F)c1)c1cccc2ccccc12.Cl (configuration not stated) [Cinacalcet HCl] | 94.5 | 85.7 | 76.7 | 81.6 | 38.8 ± 2.6 | 46.8 | 21.6 ± 4.7 | 64.8 | 43.3 ± 2.8 | 43.6 | 29.6 ± 2.4 | 43.2 ± 5.7 | 27.6 ± 1.3
Cl.Cl.O=C1c2c(O)ccc(O)c2C(=O)c2c(NCCNCCO)ccc(NCCNCCO)c21 [Mitoxantrone HCl] | 105 | 36.2 | 27.3 | 37.2 | 55.3 ± 38 | 111 | 25.9 ± 0.83 | 55.7 | 73.4 ± 11 | 117 | 27.5 ± 0.38 | 41.3 ± 18 | 65.4 ± 12
C[C@H]1O[C@@H](O[C@H]2[C@@H](O)C[C@H](O[C@H]3[C@@H](O)C[C@H](O[C@H]4CC[C@@]5(C)[C@H](CC[C@@H]6[C@@H]5C[C@@H](O)[C@]5(C)[C@@H](C7=CC(=O)OC7)CC[C@]65O)C4)O[C@@H]3C)O[C@@H]2C)C[C@H](O)[C@@H]1O [Digoxin] | 50.6 | 25.3 | 138 | 25.7 | 35.2 ± 3 | 97.9 | 40.1 ± 17 | 69.2 | – | 45.8 | 66.6 ± 8.6 | 66.4 ± 7.6 | 41.4 ± 1.1
[O-]n1ccccc1=S.[O-]n1ccccc1=S.[Zn+2] [Zinc Pyrithione] | 52 | 67.2 | 70.2 | 65.3 | 16 ± 11 | 45.1 | 29.6 ± 26 | 24.8 | 144 ± 130 | 43.1 | 25.6 ± 1.7 | 33 ± 8.9 | 45.5 ± 4.8
CCCCc1oc2ccc(NS(C)(=O)=O)cc2c1C(=O)c1ccc(OCCCN(CCCC)CCCC)cc1.Cl [Dronedarone HCl] | 110 | 86.5 | 106 | 76.2 | 29.3 ± 12 | 48 | 24.4 ± 12 | 66.1 | 34.9 ± 1.1 | 46.6 | 30.9 ± 5.9 | 40.9 ± 14 | 33.3 ± 5.1
CCCSc1nc(NC2CC2c2ccc(F)c(F)c2)c2nnn(C3CC(OCCO)C(O)C3O)c2n1 (configuration not stated) [Ticagrelor] | 97.8 | 91 | 89.7 | 75.5 | 41.1 ± 38 | 122 | 47.6 ± 30 | 80.5 | 46.1 ± 3.6 | 80 | 64.95 ± 0.47 | 41.2 ± 12 | 97.7 ± 5.2
CNC(=O)c1cc(Oc2ccc(NC(=O)Nc3ccc(Cl)c(C(F)(F)F)c3)c(F)c2)ccn1 [Regorafenib] | 103 | 80.7 | 99.6 | 89.9 | 22.5 ± 4.2 | 48 | 13.2 ± 3.8 | 43.5 | 83.1 ± 5.7 | 39.7 | 117 ± 4.5 | 30.6 ± 7.5 | 44.9 ± 1.4
Cc1ccc(C(=O)N(CCCN)C(c2nc3cc(Cl)ccc3c(=O)n2Cc2ccccc2)C(C)C)cc1 (configuration not stated) | 98.7 | 47.7 | 62.5 | 78 | 34.6 ± 0.75 | 41.2 | 22.4 ± 2.7 | 56.8 | 38.3 ± 4 | 45.5 | 122 ± 8.3 | 34.8 ± 0.98 | 39.8 ± 4
CC(C)C1=CC(=C2NNC(=O)N2c2ccc3c(ccn3C)c2)C(=O)C=C1O [Ganetespib (STA-9090)] | 83.9 | 46.6 | 55.2 | 138 | 59.1 ± 28 | 53.9 | 25.3 ± 2 | 36.5 | – | 68.2 | 48.6 ± 9.8 | 95 ± 7.9 | 96.6 ± 1.9
CCN(CC)CCNC(=O)c1c(C)[nH]c(C=C2C(=O)Nc3ccc(F)cc32)c1C.O=C(O)CC(O)C(=O)O [Sunitinib malate] | 73.4 | 64.6 | 96 | 69.2 | 37.7 ± 18 | 73.6 | 11.3 ± 0.53 | 111 | 58.1 ± 1.6 | 128 | 15.3 ± 1.1 | 31.7 ± 12 | 41.7 ± 11
O=C(O)CO.[NH2-].[NH2-].[Pt+2] [Nedaplatin] | 85.1 | 103 | 105 | 79.4 | 52.5 ± 16 | 89 | 87.8 ± 5.8 | 96.8 | 97 ± 12 | 51.1 | 33.06 ± 0.081 | 56.2 ± 5.7 | 66 ± 3.2
